Several values for one entry are separate records, joined by “and”; a condition that tells them apart may be missing. Equal values may be shown once. Hit rate of the full screen: of about 300,000 compounds, about 520 (0.17%) were called active. No stated cut-off is given here; in the data, active means inhibition above about 50%; inconclusive means no clear call, values can overlap the other calls; inactive means below that. What follows is part of a selection rich in actives, with near analogues and random picks from the rest.
experiment: PubChem AID 1554; details: BJeLR (HRASV12) viability, CellTiter-Glo ATP luminescence, 48 h; stronger effect = higher value; concentration not given here

SMILES	inhibition
O=C(NC(Nc1nc2ccc([N+](=O)[O-])cc2s1)(C(F)(F)F)C(F)(F)F)c1ccccc1	77.1% (active)
CC(=O)c1ccc(Oc2cc(C)nc(-n3nc(C)cc3C)n2)cc1	50.8% (active)
Cc1ccc(CN2CCNC(=O)C2CC(=O)NCc2csc(C(C)C)n2)cc1 (stereo unspecified)	-3.33% (inactive)
C/C(=N/NC(=O)CN1CCN(S(=O)(=O)c2ccc(Br)cc2)CC1)c1ccncc1	4.03% (inactive)
CCC(C)Sc1nc2c(cnn2-c2ccc(F)cc2)c(=O)[nH]1 (stereo unspecified)	-2.29% (inactive)
Cc1cc(=O)[nH]c(SCc2ccc(Cl)cc2)n1	0.607% (inactive)
CN(C)/C=C(\C#N)C(=O)c1cccnc1Oc1ccc(F)cc1F	-6.11% (inactive)
COc1cc(C(CCN2CCN(c3ccccc3)CC2)c2c(OC)cc(OC)c3ccc(=O)oc23)cc(OC)c1OC (stereo unspecified)	-7.5% (inactive)
Cc1ccc(Cn2cc(C(=O)NN)c(=O)c3ccc(F)cc32)cc1	-4.45% (inactive)
CC1(C)CC(N2CCN(C(c3ccccc3)c3ccccc3)CC2)=CC(=[N+]2CCCCC2)C1	70.6% (active)
O=C(c1cccc(F)c1)N1CCC(O)(c2cccnc2)CC1	1.27% (inactive)
CCCn1c(=N)n(CC(=O)c2ccc(Cl)c(Cl)c2)c2ccccc21	3.45% (inactive)
S=c1[nH]ccn1-c1ccc(Cl)cc1	1.81% (inactive)
CC(C)Cc1nnc(NC(=O)CN2C(=O)NC3(CCCCC3)C2=O)s1	4.35% (inactive)
Cc1cccc(-n2ncc(C#N)c2-n2cccc2)c1	-4.28% (inactive)
COc1ccc(NC(=O)C(C)N2c3cccc4cccc(c34)S2(=O)=O)c(OC)c1 (stereo unspecified)	-7.67% (inactive)
CCOC(=O)c1cc2cc3ccccc3cc2oc1=O	-11.8% (inactive)
CCOC(=O)/C(=C\c1ccc([N+](=O)[O-])cc1)C(=O)c1cc(C(C)=O)c(Nc2ccccc2)s1	58.8% (active)
CC[C@H]1CC2CN3CCc4c([nH]c5ccccc45)C(C(=O)OC)(C2)C13 (stereo partly specified)	2.65% (inactive)
CCOC(=O)c1c(C)nc(-c2ccccc2)nc1NC(=O)C(C)C	-1.6% (inactive)
Cc1cc(C)n(-c2ccc(C(=O)O)cc2[N+](=O)[O-])n1	3.87% (inactive)
COc1ccccc1NC(=O)c1cc(N2C(=O)C3C4CCC(C4)C3C2=O)ccc1Cl (stereo unspecified)	-10.4% (inactive)
CCc1ccc(OCC2c3cc(OC)c(OC)cc3CCN2C(C)=O)cc1 (stereo unspecified)	-19.6% (inactive)

SMILES	inhibition
CCc1ccc(-c2nn(-c3ccccc3)cc2CSC(=N)N)cc1	103% (active)
COc1cc(/C=C(\C#N)c2nc3ccccc3[nH]2)ccc1O	-5.76% (inactive)
CCCC(C(=O)NC1CCCC1)N(C(=O)Cn1nnc(-c2ccc(C)o2)n1)c1cccc(O)c1 (stereo unspecified)	-0.539% (inactive)
CC(C)CNC(=S)NC(=O)c1ccc(Cl)cc1	-11.5% (inactive)
CCCOc1ccc(C(=O)CCC(=O)OC(C)C(=O)Nc2ccc(NC(C)=O)cc2)cc1 (stereo unspecified)	0.465% (inactive)
COc1cc(NS(=O)(=O)c2ccc(NC(=O)CN3C(=O)c4ccccc4C3=O)cc2)ncn1	-1.96% (inactive)
CC(=O)N1CCN(c2ccc(NCc3ccc(C(C)C)cc3)cc2)CC1	-2.24% (inactive)
CCOC(=O)c1cccc(NC(=O)CCn2nnc3ccccc32)c1	5.93% (inactive)
CCOC(=O)COc1ccc([N+](=O)[O-])cc1	-3.89% (inactive)
COc1c(C(=O)N2CCCC2)ccc2ccccc12	-16.2% (inactive)
CC1CN(C2CCN(C(=O)COc3ccccc3)CC2)CC(C)O1 (stereo unspecified)	-0.241% (inactive)
O=C(CN1C(=O)c2cccnc2Oc2ccc(Cl)cc21)NCCc1ccccc1	2.42% (inactive)
CCCc1cc(=O)[nH]c(SCC(=O)OCc2ccccc2)n1	-0.726% (inactive)
CCCOc1ccccc1C1CC(=O)Nc2cc3c(cc21)OCO3 (stereo unspecified)	21.8% (inactive)
COc1ccc2c(c1)CCNC2Cc1ccc(OC)c(O)c1 (stereo unspecified)	-7.5% (inactive)
O=S(=O)(Cc1noc(-c2ccc(OC(F)(F)F)cc2)n1)c1ccc(F)cc1	-11.6% (inactive)
CCN1C(=O)N[C@@H](c2ccccc2)C(C(=O)OC)=C1C	2.76% (inactive)
COc1ccc(C2=NS(=O)(=O)N(C)C(C(=O)N3CCCCC3)=C2)cc1	-1.58% (inactive)
CCCc1cc(=O)[nH]c(SCC(=O)c2cc(C)n(CCC)c2C)n1	0.606% (inactive)
COc1ccc(/C=C/C2=CC(C)(C)NC(=S)N2)c(OC)c1	-7.98% (inactive)
CNS(=O)(=O)c1cccc(C(=O)NC2CCCc3ccccc32)c1 (stereo unspecified)	-3.04% (inactive)
Cc1ccc(OC(=O)c2cncc(Br)c2)c(C)c1	-5.3% (inactive)
O=C(Oc1ccc(-c2nc(-c3ccccn3)no2)cc1)c1ccccc1	61.8% (active)

SMILES	inhibition
COc1ccc(S(=O)(=O)Nc2ccc3c(c2)OCO3)cc1Cl	4.86% (inactive)
Cc1ccc(O)c(/C=N/NC(=O)COc2ccc3c(C)cc(=O)oc3c2)c1	-1.41% (inactive)
CC(C)n1c(-c2ccncc2)n[nH]c1=S	-1.2% (inactive)
COC(=O)[C@H]1[C@H]2C[C@H]3c4[nH]c5ccccc5c4CCN3C[C@@H]2CC[C@@H]1O	-6.61% (inactive) and 2.06% (inactive)
Cc1[nH]c2ccccc2c1-c1ccc(Cl)nn1	7.01% (inactive)
C=CCNc1nc(N)c([N+](=O)[O-])c(NC2CCCCC2)n1	-1.25% (inactive)
Cc1ccc2cc(C#N)c(NCCNC(=S)NCCCN3CCOCC3)nc2c1	4.4% (inactive)
COc1ccc(C(C(O)C(=O)c2c[nH]c3ccccc23)N2CCN(c3ccccc3)CC2)cc1 (stereo unspecified)	0.745% (inactive)
CCOc1ccc(C(CC(=O)O)NC(=O)C23CC4CC(CC(C4)C2)C3)cc1OC (stereo unspecified)	8.09% (inactive)
CCOc1ccc(C(CC(=O)O)n2cnnn2)cc1OC (stereo unspecified)	-0.928% (inactive)
O=C(N/N=C/c1ccc([N+](=O)[O-])o1)c1cn(-c2ccccc2)nc1-c1ccc(F)cc1	-4.37% (inactive)
COc1ccccc1C(=O)NCCn1cc(SCC(=O)NCc2ccco2)c2ccccc21	-1.46% (inactive)
CCOC(=O)C1CCCN(S(=O)(=O)c2ccc3c(c2)C(C)(C)C(=O)N3C)C1 (stereo unspecified)	-8.48% (inactive)
COc1cc(-c2c(-c3ccc4c(c3)OCO4)noc2C)ccc1F	-5.31% (inactive)
COc1ccccc1N1CCN(C(=O)c2cc(=O)c3cc(C)cc(C)c3o2)CC1	58.9% (active)
O=C(Oc1ccc(Br)cc1)c1cccnc1	-11.9% (inactive)
CC1(C)O[C@H]2CC(=O)OCC23[C@H]2CC[C@@]4(C)[C@H](c5ccoc5)OC(=O)[C@H]5O[C@]54[C@]2(C)C(=O)C[C@@H]13 (stereo partly specified)	4.22% (inactive)
CC1CCCC(N2CCN(C(=O)c3ccc(F)cc3)CC2)C1 (stereo unspecified)	-5.87% (inactive)
O=C(/C=C/c1ccco1)Nc1ccc(Oc2ccccc2)cc1	66.3% (active)
Cn1c(Cc2cccs2)nnc1SCC(=O)Nc1ccccc1	-23.8% (inactive)
O=C(NCc1ccco1)c1ccc(NS(=O)(=O)c2cccc([N+](=O)[O-])c2)cc1	5.53% (inactive)
COc1cc([N+](=O)[O-])ccc1NC(=S)N1CCN(c2ccccn2)CC1	-1.41% (inactive)
CC(C)(C)c1cc(NC(=O)NN2CCOCC2)nn1-c1c(Cl)cc(Cl)cc1Cl	-1.25% (inactive)

SMILES	inhibition
O=c1[nH]snc1-c1c(Cl)cccc1Cl	1.3% (inactive)
Cc1ccc(-c2cc(C(F)(F)F)n3ncc(C(=O)N4CCCCC4c4cccnc4)c3n2)cc1 (stereo unspecified)	-3.16% (inactive)
CC(NC(=O)CCCC1CCCCC1)c1ccc(S(N)(=O)=O)cc1 (stereo unspecified)	10.8% (inactive)
Cc1nnc(NC(=O)/C=C/c2ccco2)s1	2.63% (inactive)
CC(C)CC[n+]1ccn(C2=C([O-])c3ccccc3C(=O)/C2=N\S(=O)(=O)c2ccccc2)c1	-5.54% (inactive)
Cc1ccc(/C=C/C(=O)Nc2ccc([N+](=O)[O-])c(NC(=O)/C=C/c3ccc(C)o3)c2)o1	-29.1% (inactive)
CC(=O)NCCc1ccc(S(=O)(=O)N(C)C2CCS(=O)(=O)C2)cc1 (stereo unspecified)	7.45% (inactive)
O=C(NCc1ccccc1Cl)c1ccc2c(=O)n(CC3CCCO3)c(=S)[nH]c2c1 (stereo unspecified)	9.1% (inactive)
CC1(C)CC(=O)C=C(N2CCCC2)C1	0.434% (inactive)
COc1cccc(C(=O)Nc2ccc(N3CCCC3)cc2)c1	52.9% (active)
NS(=O)(=O)c1ccc(CNC(=O)c2cnccn2)cc1	4.27% (inactive)
CCOc1cc(C2C(C(=O)OC(C)C)=C(C)NC3=C2C(=O)CCC3)cc([N+](=O)[O-])c1O (stereo unspecified)	-2.99% (inactive)
O=C(/C=C/c1ccc([N+](=O)[O-])o1)NNC(=O)c1ccc(F)cc1	60.3% (active)
Cc1[nH]c(C)c(S(=O)(=O)N2CCN(c3cccc(C(F)(F)F)c3)CC2)c1C(=O)N1CCCCC1	0.76% (inactive)
O=C(/C=C/c1ccco1)Nc1cccc(-c2nc3ccccc3[nH]2)c1	-10.7% (inactive)
CC[C@H]1CN2CCc3cc(OC)c(OC)cc3[C@@H]2C[C@@H]1C[C@H]1NCCc2cc(OC)c(OC)cc21	71.3% (active)
COc1ccc(S(=O)(=O)N2CCCCCC2)cc1C(=O)N(C)Cc1cccc(OC)c1OC	-3.35% (inactive)
O=C(NNC(=O)c1ccccc1[N+](=O)[O-])Nc1ccccc1C(F)(F)F	1.35% (inactive)
N#Cc1c(-c2cccs2)nc(SCC(=O)c2ccc(Br)cc2)[nH]c1=O	-2.63% (inactive)
Cn1cc(CNC(=O)c2ccc(OC3CCN(Cc4ccccn4)CC3)cc2)cn1	2.21% (inactive)
CN(c1ccccc1)S(=O)(=O)c1cccc(C(=O)NNC(=O)c2ccncc2)c1	-13.6% (inactive)
Cc1cc(F)ccc1NC(=O)C(C)n1c2ccccc2c2nc(=O)cc(C)n21 (stereo unspecified)	-6.86% (inactive)

From PubChem BioAssay AID1554 (Broad Institute, 2009)
